Screening data (PubChem)
FMDV antiviral = shows antiviral activity against foot and mouth disease virus; AID 1745856; Potency, µM (titrated, usually from 57.5 µM), without a hit: at the top dose activity change, negative = inhibition, actives largely listed as inhibitors; actives 0.23% (n = 120,000); FMDV antiviral cell assay, firefly luciferase signal; further: nearly all actives have a fitted effect of over 60% in size
FMDV Renilla = shows antiviral activity in FMDV Renilla assay; Potency, µM (series often up to 57.5 µM), inactives show at the highest dose activity change, negative = inhibition, hits mostly inhibitors; FMDV replicon cells, Renilla luciferase signal; actives 0.32% (n = 120,000); further: nearly all actives have a fitted effect of over 55% in size
* marks the source's active call; other numbers are inactive results; ? = inconclusive; [ ] = another dose, or the depositor's remark. Shown are actives, neighbours in structure and some others; about 0.51% of the full set was active somewhere. The call rests on the fitted dose curve. On the % scale 0 is the no-effect control and ±100 the full control effect; potency means the concentration at half of the fitted maximal effect.

SMILES | FMDV antiviral | FMDV Renilla
CNC(=O)c1ccccc1OCc1coc(-c2cccc(F)c2)n1 | ? | 25.1µM*
COc1ccc(NC(=O)c2nc(S(=O)(=O)Cc3ccc(C)cc3)ncc2Cl)cc1 | 0.0% | 13.9%
CCNc1nc(-c2ccc(S(=O)(=O)N3CCCCCC3)cc2)cs1 | -9.3% | -12.7%
O=C(Nc1nc(-c2ccc(Br)s2)cs1)C1CC1 | 0.0% | 11.0%
Cc1cccc(-c2c3c(=O)n(C)c(=O)n(C)c3c3c(C)nc4ccccc4n23)c1 | 12.5% | -12.8%
Cc1cccc(CN2CCN(C(=O)c3n[nH]c(=O)c4ccccc34)CC2)c1 | 14.1µM* | ?
COc1ccc(-c2cc(C(F)(F)F)nc(NCc3ccccc3)n2)cc1 | ? | 3.98µM*
CCN(Cc1cccs1)C(=O)CCl | -8.2% | -12.6%
CCOC(=O)CC(=O)Nc1c(NC2CCCCC2)c2ccccc2oc1=O | -8.5% | -6.5%
CCN(Cc1ccccc1)c1ccc(NS(=O)(=O)c2ccc(C3CCCCC3)cc2)cc1C(=O)O | 0.8% | 33.9%
COc1ccc(C)cc1NC(=O)Cn1c(=O)oc2cc(S(=O)(=O)N3CCCCC3)ccc21 | 11.4% | 12.8%
O=C(CSc1nnnn1C1CC1)N1CCCC1c1ccc2c(c1)OCCO2 (stereo unspecified) | 4.3% | -5.0%
CCc1ccc(Sc2cc(C(=O)NCCCN3CCCC(C)C3)c3ccccc3n2)cc1 (stereo unspecified) | -5.0% | 8.0%
O=C(CSc1nc(=O)n(Cc2cccnc2)c2c1CCC2)Nc1cccc(Cl)c1 | -3.3% | 18.7%
CC(=O)c1c(C)[nH]c(C(=O)C(C)OC(=O)c2cc(Cl)ccc2F)c1C (stereo unspecified) | 19.5% | 15.9%
Cc1ccc(C)c(-c2csc(Nc3ccc(S(=O)(=O)Nc4nc(C)cc(C)n4)cc3)n2)c1 | -20.5% | 61.9%
CC(C(=O)Nc1sc2c(c1C#N)CCCCC2)n1cnc2c1c(=O)n(C)c(=O)n2C (stereo unspecified) | ? | 14.1µM*
O=C(O)c1cccc2[nH]cnc12 | -8.9% | -5.7%
N#Cc1nc(-c2ccco2)oc1N1CCN(C(=O)c2ccccc2Cl)CC1 | -8.0% | 0.3%
O=S(=O)(Nc1ccc2cn[nH]c2c1)c1cc(C(F)(F)F)ccc1Cl | 66.5% | 285.1%
CCOC(=O)c1c(C)n(-c2ccccc2)c2ccc(OC(=O)COc3ccc(Cl)cc3)cc12 | -15.3% | 4.1%
Cc1ccc(S(=O)(=O)CCC(=O)N2CCN(c3nc4c(C)c(Cl)ccc4s3)CC2)cc1 | -0.5% | -11.0%
COC(=O)c1cc(C23CC4CC(CC(C4)C2)C3)ccc1O | 10.2% | -1.9%
Cc1csc2nc(-c3cccc(NC(=O)c4cccc(F)c4)c3)cn12 | -4.3% | 12.6µM*
COc1ccc(-c2nnc(SCc3cc(=O)c4cc(C)cc(C)c4[nH]3)n2C)cc1 | ? | 3.98µM*
SMILES | FMDV antiviral | FMDV Renilla
C/C(=N/O)c1ccc(-n2ccnc2)cc1 | 31.8% | -9.6%
Cc1cccc(C)c1-n1nnnc1SCn1nnc2ccccc2c1=O | 20µM* | 17.8µM*
CSc1ncc(Cl)c(C(=O)N(C)c2ccccc2)n1 | 9.7% | 9.2%
O=C(Cn1c(=O)oc2cc(S(=O)(=O)N3CCCCCC3)ccc21)NCc1ccccc1Cl | 28.2µM* | ?
CCCCOC(=O)c1ccc(NC(=O)c2ccc3c(c2)CCN3S(=O)(=O)c2ccccc2)cc1 | -39.3% | -11.1%
CCc1ccc(C(=O)/C=C/c2ccc([N+](=O)[O-])cc2)cc1 | 58.8% | 4.9%
CC(NCc1cccc(S(=O)(=O)N(C)C)c1)c1cccs1 (stereo unspecified) | 13.0% | 14.0%
CC(C)c1ccc(NC(=O)CSc2nc(=O)n(Cc3cccnc3)c3c2CCC3)cc1 | ? | 8.91µM*
CC(=O)c1ccc(NC(=O)c2cccc(NC(=O)N3CCSc4ncccc43)c2)cc1 | 3.16µM* | -8.7%
C[N+](CCOCc1ccccc1)(CCOCc1ccccc1)CCOCc1ccccc1 | ? | 28.2µM*
COc1ccccc1CNC(=O)CN1C(=O)CCCc2ccccc21 | -3.9% | -3.3%
COc1cccc2sc(N3CCN(C(=O)CCS(=O)(=O)c4ccc(F)cc4)CC3)nc12 | 35.5µM* | ?
Cc1ccccc1CNC(=O)CN1C(=O)CCCc2ccccc21 | 113.9% | 31.6µM*
CCc1cccc(OCC(O)Cn2cnc3c2c(=O)n(C)c(=O)n3C)c1 (stereo unspecified) | -28.3% | -28.4%
Cc1ccc(NC(=O)c2ccc3c(c2)NC(=O)c2ccccc2S3)cc1 | ? | 6.31µM*
Cc1ccc(C2=NC(C(F)(F)F)(C(F)(F)F)c3c(n(-c4ccccc4)c(=O)[nH]c3=O)N2)cc1 | 4.6% | 2.8%
O=C(/C=C/Sc1ccccc1)c1ccc(Br)cc1 | 161.1% | 9.4%
COc1ccccc1C1=NS(=O)(=O)N(C)C(C(=O)Nc2ccccc2SC)=C1 | 0.3% | 20.7%
COc1ccc(NC(=O)COc2ccc(Cl)cc2Cl)c2cccnc12 | 2.51µM* | ?
CCc1c(C)nc2nncn2c1NCc1ccc(OC)cc1 | -11.9% | -28.5%
COc1cc(OC)c(NC(=O)NCc2ccc3c(c2)CCN3C(C)=O)cc1Cl | -8.6% | -3.6%
